# Screens deposited in PubChem by National Center for Advancing Translational Sciences (NCATS).
# VACV mCherry inh: vaccinia inhibition (mCherry reporter) | Vaccinia virus mCherry reporter infection, fluorescence | Potency, µM (titrated, usually from 36.5 µM), for the others: at the top dose activity change, negative = inhibition, usual class: inhibitors | actives 0.63% (n = 310,000) | AID 720579; calls by dose curve; tested in A549 cells; further: nearly all actives have a fitted effect of over 35% in size
# VACV Venus inh: vaccinia inhibition (Venus reporter). Vaccinia virus Venus reporter expression, fluorescence. Potency, µM (top dose mostly 36.5 µM), for the others: top-dose activity change, negative = inhibition, usual class: inhibitors. actives 0.46% (n = 330,000); calls by dose curve; tested in A549 cells; further: nearly all actives have a fitted effect of over 30% in size
# FMDV inh: blocks foot and mouth disease virus | Potency, µM (highest dose often 57.9 µM), for the others: at the top dose activity change, negative = inhibition, hits mostly inhibitors | FMDV antiviral cell-based qHTS | actives 1.2% (n = 410,000); calls by dose curve; tested in HEK293T cells; further: read-out not given here; nearly all actives have a fitted effect of over 45% in size
# LASV entry inh: Lassa virus entry inhibition | Lassa virus pseudotype entry inhibition, cell reporter | Potency, µM (top dose mostly 37.9 µM), without a hit: top-dose activity change, negative = inhibition, usual class: inhibitors | actives 1.2% (n = 300,000) | AID 540256; calls by dose curve; tested in HEK293 cells; further: nearly all actives have a fitted effect of over 50% in size
# Sm TGR block: blocks Schistosoma mansoni thioredoxin glutathione reductase. actives 3% (n = 360,000). Potency, µM (top dose mostly 114 µM), for inactives: at the top dose activity change, negative = inhibition, most hits filed as inhibitors. purified TGR, DTNB reduction, TNB absorbance 405 nm; active means well fitted inhibition curve with a large enough effect; inconclusive means small, poorly fitted or top-dose-only effect; inactive means no such curve, though single readings can be large or run the other way; further: nearly all actives have a fitted effect of over 60% in size
#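 First, TGR (20 nM dispensed) and NADPH were mixed with compound. Second, a 15 min room-temperature incubation followed. Third, further NADPH and then DTNB were added to start the reaction. Finally, TNB absorbance was monitored kinetically.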
# Marburg entry inh: Marburg virus entry inhibition | Potency, µM (titrated, usually from 37.8 µM), without a hit: at the top dose activity change, negative = inhibition, actives largely listed as inhibitors | Marburg virus pseudotyped entry inhibition, cell reporter | actives 1.8% (n = 300,000); calls by dose curve; tested in HEK293 cells
# * marks the source's active call; other numbers are inactive results; i = inactive; u = inconclusive; x = not tested or not shown; [ ] = another dose, or the depositor's remark. Sampled rows, rich in hits. Any-hit rate of the full collection: about 5.4%. On the % scale 0 is the no-effect control and ±100 the full control effect; potency means the concentration at half of the fitted maximal effect.
SMILES,VACV mCherry inh,VACV Venus inh,FMDV inh,LASV entry inh,Sm TGR block,Marburg entry inh
CCn1c2ccccc2c2cc(/C=N/n3cn[nH]c3=S)ccc21,x,x,-3%,5%,-20%,10µM*
O=c1oc2c(O)c(O)cc3c(=O)oc4c(O)c(O)cc1c4c23,-4%,-21%,-24%,u,-28%,4.1µM*
Cc1nn(-c2ccccc2)c(C)c1/C=N/NC(=O)CSc1nnc(SCc2ccc(Cl)cc2)s1,u,u,u,9.2µM*,-19%,u
COC(=O)C1=C(C)OC(N)=C(C#N)[C@H]1c1ccc(OC)c(OC)c1OC,x,x,x,x,x,7%
Nc1cc(OC(=O)c2ccco2)nn1S(=O)(=O)c1ccc(F)cc1,-12%,-10%,2%,3%,32µM*,2%
CC1=C(C(=O)N2CCCCC2)C(c2cccc(Cl)c2)n2c(nc3ccccc32)N1 (configuration not stated),-21%,-5%,-7%,-11%[46.1 µM],-1%,-18%[46.1 µM]
Cc1ccccc1-c1ccc(/C=C2/SC(N3CCOCC3)=NC2=O)o1,-24%,-26%,-20%,13µM*,u,u
CCOC(=O)CNC(=O)c1cc2c(=O)n3cccc(C)c3nc2n1C,-5%,0%,11%,8%[46.1 µM],-6%,x
CC(=O)c1ccc(NC(=O)COC(=O)c2c3c(nc4ccccc24)/C(=C\c2cccs2)CCC3)cc1,-11%,u,u,u,8%,8.9µM*
CCS(=O)(=O)c1ncc(Cl)c(C(=O)Nc2ccc(S(=O)(=O)N3CCC(C)CC3)cc2)n1,u,18µM*,14µM*,u,0.45µM*,u
Cc1ccc(-c2nnc(SC(C)C(=O)NCc3ccco3)n2C)cc1 (configuration not stated),i,-22%,x,x,x,x
O=C(CN1C(=O)NC2(CCCCC2)C1=O)Oc1ccc2c(C(F)(F)F)cc(=O)oc2c1,x,x,-27%,x,40µM*,x
O=C(Nc1ccc(N2CCCCC2)cc1)c1ccccc1,-21%,-18%,x,7.3µM*,4%,u
Cc1ccc(S(=O)(=O)N2CCN(c3nc(-c4cccs4)cc4ccccc34)CC2)cc1,-3%,-15%,x,x,x,x
CN(CC(=O)Nc1ccc(Cl)cc1F)S(=O)(=O)c1ccc2c(c1)n(C)c(=O)c(=O)n2C,-1%,-2%,-11%,13%[46.1 µM],-7%,10%[46.1 µM]
O=C(NCc1ccco1)c1c(Cl)cccc1Cl,-10%,-5%,-3%,x,x,x
CC(C)(C)C(=O)NCC12C=CC(O1)C1C(=O)N(c3ccccc3)C(=O)C12 (configuration not stated),-2%,-3%,4%,-1%,1.6µM*,-4%
CC(=O)c1ccccc1OCCCN1CCCCC1,x,2%,-2%,1%,32µM*,9%
CCc1nc(Oc2cccc(F)c2)c2oc3ccccc3c2n1,-4%,-2%,2%,0%[46.1 µM],9%,x
CNC(=O)[C@@H]1C[C@@H](NCc2cccc(Oc3ccccc3)c2)CN1C(C)C,-14%,-10%,-13%,x,x,x
CC(=O)[C@@H]1[C@@H](C(=O)c2ccc(C)cc2)[C@]2(C(=O)Nc3ccccc32)[C@H]2C=Cc3cc(F)ccc3N12,-15%,6%,-3%,u,u,u
Cc1cccc(CCNc2ncnc3onc(-c4ccc(Cl)cc4)c23)c1,-17%,-11%,u,-2%[46.1 µM],-4%,u
Cc1ccc(C)c(N2CCN(C(=O)c3cccc(-n4c(C)nc5cccnc54)c3)CC2)c1,-25%,-21%,25µM*,u,-16%,x
Cc1ccc(C(=O)NCC(c2ccc3c(c2)OCO3)N2CCN(c3ccc(F)cc3)CC2)cc1 (configuration not stated),-21%,-17%,u,u,-3%,x
N#CC(=C=[N-])c1nc2ccccc2nc1-[n+]1cccc(NC(=O)c2cccs2)c1,x,x,-11%,x,40µM*,x
SMILES,VACV mCherry inh,VACV Venus inh,FMDV inh,LASV entry inh,Sm TGR block,Marburg entry inh
O=C(N/N=C/c1cn(-c2ccccc2)nc1-c1cc2ccccc2o1)c1ccccc1Br,i,-11%,0%,u,0%,10µM*
COc1ccc(Nc2cnn(-c3nc4ccccc4s3)c(=O)c2Cl)cc1,-16%,-23%,21%,-29%,1.3µM*,u
COC(=O)c1ccc(-n2ccnc2)cc1,i,5%,-8%,0%,0%,-1%[46.1 µM]
COc1cc(/C=N/NS(=O)(=O)c2ccc(C)cc2)ccc1OCc1ccc(C(=O)O)cc1,i,-15%,-37%,6.3µM*,-12%,u
C#CCCCO/N=C1\C[C@@H](O)[C@@H](O)[C@@H]2[C@@H]3C(=O)N(Cc4ccccc4)C(=O)[C@@H]3CC[C@H]12,x,x,x,x,x,11%[14.2 µM]
CC(=NNC(=O)c1ccncc1)c1ccc(O)cc1O,u,u,10%,u,x,u
Cc1ccc(S(=O)(=O)c2nc(-c3ccco3)oc2SC(C)c2ccccc2)cc1 (configuration not stated),-8%[7.34 µM],4%[7.34 µM],36%,-18%[46.1 µM],u,-20%[46.1 µM]
CCCCn1nnc(NC(=S)NC(=O)c2cccs2)n1,u,2.2µM*,41%,20%,u,u
COc1ccc(-n2nnc3c(=O)n(Cc4cc(C)ccc4C)cnc32)cc1,0%,-11%,6%,1.2µM*,13%,-23%
O=S(=O)(c1ccccc1)c1nc(-c2ccco2)oc1NCCCN1CCOCC1,x,8%,13%,-17%,28µM*,-6%
O=C1SC(c2ccccc2)=C/C1=C\N1CCCCC1,-27%,-12%,x,5%,0%,28%
O=C1CC(Sc2nnc(-c3ccccc3)o2)C(=O)N1c1ccccc1 (configuration not stated),x,x,u,11%,3.5µM*,u
COc1cccc(Cn2c(CNS(=O)(=O)c3ccc(C(C)(C)C)cc3)nc3cccnc32)c1,-15%,-10%,30%,-3%[46.1 µM],0%,x
CCOC(=O)COc1ccc(CC)cc1C(=O)c1ccn2nc(-c3ccc(Cl)cc3)cc2n1,-14%,-17%,-5%,23%[46.1 µM],2%,8%[46.1 µM]
CN1C(=O)N(C)C(=O)C2(Cc3cc(NC(=O)c4ccc(F)cc4)ccc3N3CCCC32)C1=O (configuration not stated),-16%,10%,-2%,6%,40µM*,-12%[46.1 µM]
O=C(/N=C1\NC(=O)C(F)(C(F)(F)F)S1)NC1CCCCC1 (configuration not stated),x,-13%,0%,-9%,13µM*,u
Clc1cccc(C2Nc3cccc4cccc(c34)N2)c1,u,8%,-2%,8%[46.1 µM],3.2µM*,-2%[46.1 µM]
CC(=O)N(CN1C(=O)CCC1=O)c1ccc(Cl)c(Cl)c1,x,x,11µM*,x,13%,x
